Reference: the supplement of paper PMC8866396
± gives the standard deviation of the averaged measurements.

How the values were obtained:
IL-6-GFP PC-9GR = assay: cell viability (CCK-8 OD) relative to DMSO control (fraction of control); higher = more viable cells; settings: compound concentration: 10 uM; treatment time: 48 h
In short: (§1)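 Compounds from a purchased library of 510 were each tested at a final 10 μM for 48 h on PC-9 and PC-9GR lung cancer cells plated at 3000 cells/well in 96-well plates. These cells overexpressed IL-6-GFP from a lentiviral construct. Viability came from CCK-8 absorbance, given as the optical density of each well over that of the vehicle control well, across independent replicates numbering two.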

IL-6-GFP PC-9 = assay: as above; settings: compound concentration: 10 uM; treatment time: 48 h
In short: as §1

SMILES	cell viability (IL-6-GFP PC-9GR)	cell viability (IL-6-GFP PC-9)
COc1cccc2c1C(=O)c1c(O)c3c(c(O)c1C2=O)CC(O)(C(C)=O)CC3OC1CC(N)C(O)C(C)O1.Cl (stereo unspecified) [Daunorubicin HCl]	0.0902 ± 0.071	0.0966 ± 0.039
O=C(c1ccc(OCCN2CCCCC2)cc1)c1c(-c2ccc(O)cc2)sc2cc(O)ccc12 [Raloxifene]	0.849 ± 0.1	1.08 ± 0.11
Cc1ccc(C(C)C)c(O)c1 [Thymol]	0.9 ± 0.16	1.08 ± 0.2
C/C=C(/C(=C/C)c1ccc(O)cc1)c1ccc(O)cc1 [Dienestrol]	1.06 ± 0.025	1.16 ± 0.093
COc1cc(C2Oc3ccc(C4Oc5cc(O)cc(O)c5C(=O)C4O)cc3OC2CO)ccc1O (stereo unspecified) [Silymarin]	1.53 ± 0.29	1.21 ± 0.17
CCC(Nc1ncnc2[nH]cnc12)c1nc2cccc(F)c2c(=O)n1-c1ccccc1 (stereo unspecified) [Idelalisib (CAL-101, GS-1101)]	1.27 ± 0.14	0.858 ± 0.15
Cc1oncc1C(=O)Nc1ccc(C(F)(F)F)cc1 [Leflunomide]	1.1 ± 0.067	0.683 ± 0.21
CNC(=O)c1cc(Oc2ccc(NC(=O)Nc3ccc(Cl)c(C(F)(F)F)c3)c(F)c2)ccn1 [Regorafenib (BAY 73-4506)]	0.833 ± 0.029	0.476 ± 0.11
Nc1ccccc1NC(=O)c1ccc(CNC(=O)OCc2cccnc2)cc1 [Entinostat (MS-275)]	0.59 ± 0.036	0.465 ± 0.028
CCC1(O)CC2CN(CCc3c([nH]c4ccccc34)C(C(=O)OC)(c3cc4c(cc3OC)N(C=O)C3C(O)(C(=O)OC)C(OC(C)=O)C5(CC)C=CCN6CCC43C65)C2)C1.O=S(=O)(O)O (stereo unspecified) [Vincristine sulfate]	0.587 ± 0.086	0.553 ± 0.11
Cl.NC1=NCC2c3ccccc3Cc3ccccc3N12 (stereo unspecified) [Epinastine HCl]	0.9943 ± 0.0026	1.22 ± 0.014
CCC1(O)CC2CN(CCc3c([nH]c4ccccc34)C(C(=O)OC)(c3cc4c(cc3OC)N(C)C3C(O)(C(=O)OC)C(OC(C)=O)C5(CC)C=CCN6CCC43C65)C2)C1.O=S(=O)(O)O (stereo unspecified) [Vinblastine sulfate]	0.475 ± 0.069	0.655 ± 0.084
CNC(=O)c1c(C)oc2cc(Oc3ncnc4cc(OC)c(OC)cc34)ccc12 [Fruquintinib]	1.04 ± 0.12	1.12 ± 0.08
CC(=O)OC1(C(C)=O)CCC2C3C=C(C)C4=CC(=O)CCC4(C)C3CCC21C (stereo unspecified) [Megestrol Acetate]	1.22 ± 0.09	1.13 ± 0.1
CS(=O)(=O)CCNCc1ccc(-c2ccc3ncnc(Nc4ccc(OCc5cccc(F)c5)c(Cl)c4)c3c2)o1.Cc1ccc(S(=O)(=O)O)cc1.Cc1ccc(S(=O)(=O)O)cc1	1.18 ± 0.056	0.708 ± 0.033
CC1CC2C3CCC4=CC(=O)C=CC4(C)C3(F)C(O)CC2(C)C1C(=O)CO (stereo unspecified) [Desoximetasone]	0.815 ± 0.23	1.08 ± 0.093
Cc1cnc(Nc2ccc(OCCN3CCCC3)cc2)nc1Nc1cccc(S(=O)(=O)NC(C)(C)C)c1	0.186 ± 0.081	0.3 ± 0.12
CCCCOC(=O)c1ccccc1Nc1cccc(C(F)(F)F)c1 [Ufenamate]	0.8299 ± 0.0043	0.992 ± 0.24
CCCCCCCCCCCCCCCCCCOP(=O)([O-])OC1CC[N+](C)(C)CC1 [Perifosine (KRX-0401)]	0.943 ± 0.084	0.786 ± 0.059
COc1cc(N2CCC(N3CCN(C)CC3)CC2)ccc1Nc1ncc(Cl)c(Nc2ccccc2P(C)(C)=O)n1	0.688 ± 0.15	0.41 ± 0.083
Cc1ccc(C(C)C)cc1 [p-Cymene]	0.822 ± 0.24	1.249 ± 0.011
O=C(O)Cc1ccccc1Nc1c(Cl)cccc1Cl [Diclofenac acid]	1.07 ± 0.24	1.12 ± 0.17
O=c1ccc2ccc(O)c(O)c2o1 [Daphnetin]	1.303 ± 0.0056	1.17 ± 0.18
C[Se]CC[C@H](N)C(=O)O [L-SelenoMethionine]	1.19 ± 0.22	1.28 ± 0.098
CS(=O)(=O)O.N#CC1(c2ccc(NC(=O)c3cccnc3NCc3ccncc3)cc2)CCCC1	1.32 ± 0.072	0.887 ± 0.084
N#CC1(c2ccc(NC(=O)c3cccnc3NCc3ccncc3)cc2)CCCC1 [Apatinib]	0.0432 ± 0.2	1.177 ± 0.0032
CN(C)CCN1C(=O)c2cccc3cc(N)cc(c23)C1=O [Amonafide]	0.534 ± 0.025	0.425 ± 0.076
Cc1ccc(C(C)C)cc2c(C)ccc1-2 [Guaiazulene]	0.98 ± 0.15	0.275 ± 0.37
